Here are results for eight compounds from PubChem BioAssay (EPA / NIEHS).

The source made the active and inactive calls. Rule for the calls: active = hit-call score of the fitted dose curve at least 0.9, where 1 is the maximum; inactive = score below 0.9.

Assay [1] is described as follows: CEETOX_H295R_11DCORT: CeeTox H295R High-throughput Steroidogenesis Assay for 11-Deoxycortisol (11DCORT) (AID 2283432). The settings on record: actives raise or lower the signal. In outline:
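H295R cells prestimulated 48 h with 10 uM forskolin, then exposed 48 h to chemical in 0.1% DMSO. 11-Deoxycortisol in medium quantified by HPLC-MS/MS after MTBE extraction; bidirectional fit versus DMSO. MTT viability read in same wells.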

The nature of assay [2]: CEETOX_H295R_OHPREG: CeeTox H295R High-throughput Steroidogenesis Assay for OH-Pregnenolone (OHPREG) (AID 2283434). Particulars: actives raise or lower the signal. In outline:
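H295R cells pre-stimulated 48 h with 10 uM forskolin, then exposed 48 h to chemical in 0.1% DMSO. 17alpha-hydroxypregnenolone in medium quantified by MTBE extraction and HPLC-MS/MS; bidirectional fit versus DMSO, viability checked by MTT.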

Assay [3] is described as follows: CEETOX_H295R_CORTIC: CeeTox H295R High-throughput Steroidogenesis Assay for Corticosterone (CORTIC) (AID 2283437).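 Note: corticosterone secreted into medium quantified by mass spectrometry.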 The settings on record: actives raise or lower the signal. In outline: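 H295R adrenal cells prestimulated 48 hours with 10 uM forskolin, then exposed 48 hours to chemical in 0.1% DMSO. Corticosterone in medium measured by HPLC-MS/MS after MTBE extraction; MTT viability in the same wells; bidirectional fit versus DMSO.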

Assay [4] can be described thus: CEETOX_H295R_CORTISOL: CeeTox H295R High-throughput Steroidogenesis Assay for Cortisol (AID 2283438).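 Note: cortisol secreted into medium quantified by LC-MS/MS.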 Particulars: actives raise or lower the signal. In outline:
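H295R human adrenal cells were prestimulated 48 h with 10 uM forskolin, then exposed 48 h to test chemical (0.1% DMSO final). Medium cortisol was quantified by HPLC-MS/MS after MTBE extraction; bidirectional fitting relative to DMSO baseline.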

Assay [5] can be described thus: CEETOX_H295R_DOC: CeeTox H295R High-throughput Steroidogenesis Assay for DOC (AID 2283439). Particulars: actives raise or lower the signal. In outline:
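H295R adrenal cells prestimulated 48 h with 10 uM forskolin, then exposed 48 h to test chemical (0.1% DMSO final). Medium 11-deoxycorticosterone extracted with MTBE, quantified by HPLC-MS/MS; bidirectional fit versus DMSO baseline; MTT viability in same wells.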

Assay [6] is described as follows: CEETOX_H295R_ESTRADIOL: CeeTox H295R High-throughput Steroidogenesis Assay for Estradiol (AID 2283440).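 Note: estradiol secreted into medium quantified by LC-MS/MS after dansyl derivatisation.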 The settings on record: actives raise or lower the signal. In outline:
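H295R, 48 h forskolin (10 uM) prestim → 48 h compound, 0.1% DMSO final. Estradiol in medium: MTBE extraction, dansyl chloride derivatization, LC-MS/MS. Fit bidirectional vs DMSO baseline; MTT viability in same wells.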

Assay [7] in a line: CEETOX_H295R_ESTRONE: CeeTox H295R High-throughput Steroidogenesis Assay for Estrone (AID 2283441).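 Note: estrone secreted into medium measured by LC-MS/MS after dansyl derivatization.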 The settings on record: actives raise or lower the signal. In outline: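 H295R cells; 48 h forskolin (10 uM) prestimulation; 48 h compound exposure, 0.1% DMSO final. Medium estrone: MTBE extraction, dansyl derivatization, HPLC-MS/MS. Bidirectional fit vs DMSO.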
Assay [8] in a line: CEETOX_H295R_PROG: CeeTox H295R High-throughput Steroidogenesis Assay for Progesterone (PROG) (AID 2283442).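 For AC50: human H295R adrenal cells primed with 10 µM forskolin before dosing.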 Particulars: actives raise or lower the signal. In outline: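 Progesterone read-out: HPLC-MS/MS on MTBE extracts of conditioned medium after 48 h chemical exposure of forskolin-primed (10 uM, 48 h) H295R cells. Gain or loss of signal was fitted relative to DMSO baseline.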

Read-out in assay [9]: Tumor necrosis factor receptor superfamily member 6 (Homo sapiens) (UniProt P25445)
Briefly: LTEA_HepaRG_FAS: Life Technologies and Expression Analysis (LTEA) Assay for Fas cell surface death receptor (FAS) using HepaRG (AID 2283447). The settings on record: mRNA level, 48 h; actives raise or lower the signal. In outline: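 Differentiated HepaRG cells in serum-free induction medium were exposed 48 h to 8 half-log concentrations up to 100 uM in 0.5% DMSO, in duplicate. FAS mRNA was measured by qRT-PCR normalised to ACTB, GAPDH and POLR2A; bidirectional fit versus DMSO.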

Read-out in assay [10]: Fatty acid synthase (Homo sapiens) (UniProt P49327)
Briefly: LTEA_HepaRG_FASN: Life Technologies and Expression Analysis (LTEA) Assay for Fatty Acid Synthase (FASN) using HepaRG (AID 2283448). The settings on record: mRNA level, 48 h; actives raise or lower the signal. In outline:
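Differentiated human HepaRG cells were exposed for 48 h in serum-free induction medium to eight half-log concentrations up to 100 uM in 0.5% DMSO, in duplicate. FASN mRNA was quantified by TaqMan qRT-PCR, normalized to ACTB/GAPDH/POLR2A, and fitted bidirectionally against DMSO.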

Read-out in assay [11]: Cyclin D2 (CCND2), CCND2 (gene 894)
Nature of the assay: LTEA_HepaRG_CCND2: Life Technologies and Expression Analysis (LTEA) Assay for Cyclin D2 (CCND2) using HepaRG (AID 2283449).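 Note: CCND2 transcript measured by TaqMan qRT-PCR and normalised to three housekeeping genes.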 Particulars: mRNA level, 48 h; actives raise or lower the signal. In outline: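 Chemicals in 0.5% DMSO, eight half-log concentrations from 100 uM top, were applied in duplicate for 48 h to human HepaRG cells in serum-free induction medium. CCND2 mRNA by TaqMan qRT-PCR, normalised to ACTB/GAPDH/POLR2A; bidirectional fit versus DMSO.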

Read-out in assay [12]: Cyclin Dependent Kinase Inhibitor 1A (CDKN1A), CDKN1A (gene 1026)
Nature of the assay: LTEA_HepaRG_CDKN1A: Life Technologies and Expression Analysis (LTEA) Assay for Cyclin Dependent Kinase Inhibitor 1A (CDKN1A) using HepaRG (AID 2283450). Particulars: mRNA level, 48 h; actives raise or lower the signal. In outline:
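HepaRG, 48 h dosing, 8-pt half-log series from 100 uM top, 0.5% DMSO vehicle, duplicates. Readout: TaqMan qRT-PCR of CDKN1A transcript, housekeeping-normalized (ACTB, GAPDH, POLR2A). Up/down curve fit relative to DMSO.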

Read-out in assay [13]: Cyclin D1 (CCND1), CCND1 (gene 595)
Briefly: LTEA_HepaRG_CCND1: Life Technologies and Expression Analysis (LTEA) Assay for Cyclin D1 (CCND1) using HepaRG (AID 2283451). The settings on record: mRNA level, 48 h; actives raise or lower the signal. In outline: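 qRT-PCR (Fluidigm 96.96 array) read-out of transcript level, housekeeping-normalized (ACTB/GAPDH/POLR2A). HepaRG cells, 48 h chemical exposure, 8-point half-log series from 100 uM, 0.5% DMSO vehicle; gain or loss relative to DMSO baseline.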

Read-out in assay [14]: catalase (CAT), CAT (gene 847)
Nature of the assay: LTEA_HepaRG_CAT: Life Technologies and Expression Analysis (LTEA) Assay for catalase (CAT) using HepaRG (AID 2283452). The settings on record: mRNA level, 48 h; actives raise or lower the signal. In outline: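 HepaRG cells in serum-free induction medium, 0.5% DMSO vehicle, exposed 48 h in duplicate over 8 half-log concentrations from 100 uM. CAT mRNA measured by qRT-PCR, normalized to ACTB, GAPDH, POLR2A; bidirectional fit versus DMSO.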

Read-out in assay [15]: flavin-containing dimethylaniline monooxygenases 3 (FMO3), FMO3 (gene 2328)
Briefly: LTEA_HepaRG_FMO3: Life Technologies and Expression Analysis (LTEA) Assay for flavin-containing dimethylaniline monooxygenases 3 (FMO3) using HepaRG (AID 2283453).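 For AC50: FMO3 transcript by TaqMan qRT-PCR normalized to ACTB GAPDH and POLR2A.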 Particulars: mRNA level, 48 h; actives raise or lower the signal. In outline:
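HepaRG, 48 h exposure, 8-pt half-log series from 100 uM, 0.5% DMSO vehicle, duplicates; FMO3 transcript by Fluidigm TaqMan qRT-PCR, housekeeping-normalized; gain/loss fit vs DMSO.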

Read-out in assay [16]: Cytochrome P450 (CYP1A1), CYP1A1 (gene 1543)
Briefly: LTEA_HepaRG_CYP1A1: Life Technologies and Expression Analysis (LTEA) Assay for Cytochrome P450 (CYP1A1) using HepaRG (AID 2283454). Particulars: mRNA level, 48 h; actives raise or lower the signal. In outline:
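qRT-PCR read-out: CYP1A1 transcript normalized to three housekeeping genes, fitted bidirectionally against 0.5% DMSO vehicle baseline. Human HepaRG cells, 48 h chemical exposure, 8-point half-log series topping at 100 uM.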

Read-out in assay [17]: CFLAR gene, CFLAR (gene 8837)
Nature of the assay: LTEA_HepaRG_CFLAR: Life Technologies and Expression Analysis (LTEA) Assay for CFLAR gene using HepaRG (AID 2283455). Particulars: mRNA level, 48 h; actives raise or lower the signal. In outline:
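Differentiated HepaRG cells in serum-free induction medium were exposed 48 h in duplicate to eight half-log concentrations up to 100 uM in 0.5% DMSO; mRNA measured by TaqMan qRT-PCR, normalized to ACTB, GAPDH, POLR2A; bidirectional fitting versus DMSO.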

Read-out in assay [18]: Forkhead box O1 (FOXO1), FOXO1 (gene 2308)
Briefly: LTEA_HepaRG_FOXO1: Life Technologies and Expression Analysis (LTEA) Assay for Forkhead box O1 (FOXO1) using HepaRG (AID 2283456). The settings on record: mRNA level, 48 h; actives raise or lower the signal. In outline:
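Differentiated HepaRG cells, in serum-free induction medium with 0.5% DMSO, exposed 48 h in duplicate to 8-point half-log series from 100 uM. FOXO1 mRNA measured by TaqMan qRT-PCR, normalized to ACTB, GAPDH, POLR2A; bidirectional fit versus DMSO.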

Assay [19] can be described thus: CEETOX_H295R_ANDR: CeeTox H295R High-throughput Steroidogenesis Assay for Androstenedione (ANDR) (AID 2283436). The settings on record: actives raise or lower the signal. In outline:
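H295R cells, following OECD 456 with minor changes, exposed to chemicals for 48 h. Androstenedione in the medium was quantified by HPLC-MS/MS after MTBE extraction. Fitting was bidirectional versus DMSO; chemicals were diluted until MTT viability was ≥70%.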

Assay [20] can be described thus: CEETOX_H295R_TESTO: CeeTox H295R High-throughput Steroidogenesis Assay for Testosterone (TESTO) (AID 2283457). The settings on record: actives raise or lower the signal. In outline: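 Readout: testosterone quantified by HPLC-MS/MS (C18, ESI positive) after MTBE liquid-liquid extraction of culture medium. Cells were H295R, 48 h chemical exposure per OECD 456 with modifications. Gain or loss of signal fitted relative to DMSO.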

Chain of Fatty acid synthase (Homo sapiens) (P49327 whole entry, looked up): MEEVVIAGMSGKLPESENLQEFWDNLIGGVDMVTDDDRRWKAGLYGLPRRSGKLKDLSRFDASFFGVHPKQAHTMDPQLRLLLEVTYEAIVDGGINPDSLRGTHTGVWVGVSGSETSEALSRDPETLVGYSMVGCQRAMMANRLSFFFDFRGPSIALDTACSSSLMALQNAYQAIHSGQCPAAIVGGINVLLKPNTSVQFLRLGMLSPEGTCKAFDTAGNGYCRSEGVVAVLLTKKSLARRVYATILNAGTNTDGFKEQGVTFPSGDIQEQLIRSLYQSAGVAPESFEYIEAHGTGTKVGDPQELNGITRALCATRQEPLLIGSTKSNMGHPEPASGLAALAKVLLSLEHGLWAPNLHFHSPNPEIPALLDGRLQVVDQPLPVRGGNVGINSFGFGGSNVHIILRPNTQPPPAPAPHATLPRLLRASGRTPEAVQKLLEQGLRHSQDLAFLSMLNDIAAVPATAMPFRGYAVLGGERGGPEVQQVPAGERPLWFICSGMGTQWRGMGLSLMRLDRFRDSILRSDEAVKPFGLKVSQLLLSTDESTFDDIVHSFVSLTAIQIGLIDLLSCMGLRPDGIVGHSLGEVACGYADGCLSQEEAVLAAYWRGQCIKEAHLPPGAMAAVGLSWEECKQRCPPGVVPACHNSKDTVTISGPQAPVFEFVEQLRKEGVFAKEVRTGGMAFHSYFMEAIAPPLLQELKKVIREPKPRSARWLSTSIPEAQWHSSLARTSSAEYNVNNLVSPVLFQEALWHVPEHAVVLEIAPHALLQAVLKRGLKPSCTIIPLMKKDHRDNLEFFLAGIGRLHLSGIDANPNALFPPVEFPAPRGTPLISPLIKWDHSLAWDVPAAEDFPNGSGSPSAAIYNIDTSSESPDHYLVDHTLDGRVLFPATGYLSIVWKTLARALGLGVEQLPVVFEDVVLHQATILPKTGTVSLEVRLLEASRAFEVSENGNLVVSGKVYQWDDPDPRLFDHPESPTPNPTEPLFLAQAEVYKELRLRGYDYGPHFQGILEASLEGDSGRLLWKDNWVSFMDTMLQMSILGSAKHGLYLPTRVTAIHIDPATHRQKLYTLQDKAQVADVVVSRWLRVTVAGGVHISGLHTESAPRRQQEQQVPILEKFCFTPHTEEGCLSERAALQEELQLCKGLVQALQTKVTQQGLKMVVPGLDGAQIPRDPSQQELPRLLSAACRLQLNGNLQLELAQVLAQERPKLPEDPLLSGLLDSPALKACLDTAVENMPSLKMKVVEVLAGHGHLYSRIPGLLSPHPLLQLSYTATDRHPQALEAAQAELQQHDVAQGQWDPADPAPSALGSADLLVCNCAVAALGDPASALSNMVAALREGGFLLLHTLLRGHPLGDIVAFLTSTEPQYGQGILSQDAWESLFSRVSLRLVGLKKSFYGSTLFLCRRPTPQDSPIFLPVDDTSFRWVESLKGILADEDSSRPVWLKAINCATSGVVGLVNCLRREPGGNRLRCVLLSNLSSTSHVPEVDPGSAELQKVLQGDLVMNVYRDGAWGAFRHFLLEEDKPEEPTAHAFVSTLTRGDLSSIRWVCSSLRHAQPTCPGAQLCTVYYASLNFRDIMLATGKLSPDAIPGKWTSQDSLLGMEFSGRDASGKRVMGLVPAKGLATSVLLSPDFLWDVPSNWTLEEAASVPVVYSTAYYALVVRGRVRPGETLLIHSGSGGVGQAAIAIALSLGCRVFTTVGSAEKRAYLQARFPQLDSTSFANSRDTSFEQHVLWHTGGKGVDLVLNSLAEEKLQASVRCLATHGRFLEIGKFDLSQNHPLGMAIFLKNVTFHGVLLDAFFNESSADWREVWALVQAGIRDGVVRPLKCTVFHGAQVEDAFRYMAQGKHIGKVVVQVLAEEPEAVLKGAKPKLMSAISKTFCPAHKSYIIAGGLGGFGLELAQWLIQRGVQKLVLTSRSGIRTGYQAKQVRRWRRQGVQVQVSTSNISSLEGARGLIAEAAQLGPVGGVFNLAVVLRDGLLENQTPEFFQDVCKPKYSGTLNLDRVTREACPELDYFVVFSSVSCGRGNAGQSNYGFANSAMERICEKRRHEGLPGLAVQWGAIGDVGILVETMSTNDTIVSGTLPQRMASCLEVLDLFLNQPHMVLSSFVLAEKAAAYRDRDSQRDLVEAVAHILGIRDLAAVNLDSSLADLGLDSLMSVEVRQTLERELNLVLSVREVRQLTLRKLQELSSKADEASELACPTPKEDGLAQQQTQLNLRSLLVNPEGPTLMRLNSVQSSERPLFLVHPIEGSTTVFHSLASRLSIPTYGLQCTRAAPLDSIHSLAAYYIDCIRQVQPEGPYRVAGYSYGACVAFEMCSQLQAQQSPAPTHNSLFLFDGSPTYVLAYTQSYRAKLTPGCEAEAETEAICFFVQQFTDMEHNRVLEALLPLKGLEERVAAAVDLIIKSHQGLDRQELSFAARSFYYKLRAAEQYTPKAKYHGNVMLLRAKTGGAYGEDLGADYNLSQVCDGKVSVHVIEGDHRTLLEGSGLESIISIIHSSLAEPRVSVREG

For `CCn1nc(C)c2c1C(=O)NCC(c1ccc(O)cc1)=N2`, the compound was called inactive in assay [1], in assay [2], in assay [3], in assay [4], in assay [9] and in [11]. In addition, the result in [12], in [13], in assay [14], in [15], in assay [17] and in [18] was inactive. The AC50 (in general, the concentration at which the activity in the assay is half-maximal) in assay [5] is 50 µM (active); in [6], 0.18 µM (active); in assay [7], 0.185 µM (active); in assay [8], 1.91 µM (active); in assay [10] it was 17.1 µM (active); in assay [16], 40 µM (active).
As for `OCc1c[nH]c2ccccc12`, the call in assay [2], in assay [19], in [6], in assay [7], in assay [8] and in [20] was inactive.
For the compound `OC(CCl)CCl`, the outcome in assay [9], in [10], in assay [11], in [12], in [13] and in assay [14] was inactive. Further, the compound was called inactive in assay [15], in [17] and in assay [18]. In addition, the concentration at half-maximal activity (AC50) in assay [16] was 50 µM (active).
On to `Cc1nc(-c2ccccn2)ncc1C(=O)Nn1cc(C)c2cc(F)ccc21`, for which the compound was classed as inactive in [9], in assay [10], in assay [12], in [13], in [17] and in assay [18]. The concentration at half-maximal activity (AC50) was 1.49 µM (active) in assay [11], 50 µM (active) in assay [14], 85.2 µM (active) in assay [15] and 18.6 µM (active) in assay [16].
Consider `CCOc1ccc2[nH]cc(C(=O)NCc3ccccc3)c(=O)c2n1`, for which the call in [2], in assay [6], in assay [7], in [8], in [9] and in assay [10] was inactive. Moreover, the outcome in assay [11], in assay [12], in [13], in assay [14], in assay [17] and in assay [18] was inactive. The figures for the AC50 in [15] and in assay [16] were 79.6 µM (active) and 34 µM (active), respectively.
Regarding `Cc1nccn1-c1ccc(Sc2cccc(C3(C(N)=O)CCOCC3)c2)cc1`, the call in assay [9], in assay [11], in assay [13] and in assay [16] was inactive. Also, the AC50 in [10] is 9.48 µM (active); in assay [12] it was 12.3 µM (active); in [14], 8.97 µM (active); in assay [15], 9.6 µM (active); in assay [17] it was 28.3 µM (active); in [18] it was 9.73 µM (active).
`CCCCCCCCCCCCCCO`: the call in assay [2], in assay [6], in assay [7], in [8], in [9] and in assay [10] was inactive. For the same compound, the compound was called inactive in [11], in assay [12], in assay [13], in assay [14], in [15] and in assay [17]. Besides, the compound was classed as inactive in assay [18]. For the same compound, the AC50 in [16] was 50 µM (active).
Consider `CCCCC(CC)C(=O)OCCOCCOCCOC(=O)C(CC)CCCC` (stereo unspecified), for which the result in [1], in [2], in assay [19], in assay [3], in assay [4] and in [5] was inactive. Besides, the result in assay [6], in [7], in assay [8], in assay [9], in [10] and in assay [12] was inactive. Moreover, the outcome in assay [13], in [14], in assay [15], in assay [16], in assay [17] and in [18] was inactive. For the same compound, in assay [20], the compound was called inactive.
